Among the data in PubChem BioAssay (EPA / NIEHS) are outcome and AC50 values, retold here.

Experiment [1] is described as follows: APR_HepG2_P-H2AX_72hr: Apredica 72-hour HepG2 Assay for H2AX Phosphorylation (AID 2282916).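 Further: phospho-histone H2A.x immunostain intensity per cell marking DNA damage.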 The following applies: imaging, actives raise or lower the signal. The method in brief:
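Phospho-histone H2A.x immunofluorescence, multiplexed with Hoechst and c-Jun, quantified by high-content imaging. Compounds applied to HepG2 for 72 h across ten concentrations (0.39–200 uM, 0.5% DMSO), in duplicate; DMSO baseline.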

Experiment [2] in a line: APR_HepG2_MitoMembPot_72hr: Apredica 72-hour HepG2 Assay for Mitochondrial Membrane Potential (AID 2282917). Conditions: imaging, actives raise or lower the signal. The method in brief:
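HepG2 cells dosed 72 hr with compound at 0.39–200 uM in duplicate, 0.5% v/v DMSO final. Mitochondria stained with 250 nM MitoTracker Red CMXRos for 30 min before formaldehyde fixation, imaged by high-content fluorescence; bidirectional fit versus DMSO.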

Experiment [3] can be described thus: APR_HepG2_MitoticArrest_72hr: Apredica 72-hour HepG2 Assay for Mitotic Arrest (AID 2282918). Conditions: high-content imaging, actives raise or lower the signal. The method in brief: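 High-content imaging of fixed human HepG2 cells after 72 h compound exposure (0.39–200 uM, duplicates, 0.5% DMSO); mitotic arrest scored from phospho-histone H3 and nuclear Hoechst staining relative to DMSO.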

A short description of experiment [4]: APR_HepG2_MicrotubuleCSK_72hr: Apredica 72-hour HepG2 Assay for Microtubule CSK Stabilty (AID 2282919). The following applies: HepG2 microtubule cytoskeleton, high-content imaging, actives raise or lower the signal. The method in brief:
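HepG2, 72 hr cmpd exposure, 0.39–200 uM (10 pts, duplicate), 0.5% DMSO. 3.7% formaldehyde fix, 0.5% Triton perm, anti-alpha-tubulin/Cy5 plus Hoechst. HCS fluorescence intensity; bidirectional fit vs DMSO baseline; taxol as positive control.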

Experiment [5] can be described thus: APR_HepG2_P-H2AX_24hr: Apredica 24-hour HepG2 Assay for H2AX Phosphorylation (AID 2282920). Conditions: high-content imaging, actives raise or lower the signal. The method in brief: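 High-content imaging of phospho-histone H2A.x immunofluorescence, nuclei counterstained with Hoechst 33342, in fixed HepG2 cells. Compounds ran 0.39–200 uM in duplicate for 24 h, final DMSO 0.5%. Signal change fitted both directions against DMSO.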

The nature of experiment [6]: APR_HepG2_StressKinase_72hr: Apredica 72-hour HepG2 Assay for Stress Kinase (AID 2282921). Conditions: HepG2 stress kinase (phospho-c-Jun) imaging, actives raise or lower the signal. The method in brief:
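Stress kinase signal is phospho-c-Jun immunofluorescence (1:500 primary, Cy3 secondary) in fixed, permeabilized human HepG2 cells imaged at 20x. Exposure lasted 72 hr over ten concentrations from 0.39 to 200 uM, 0.5% DMSO, in duplicate. Bidirectional fit versus DMSO.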

Experiment [7] is described as follows: APR_HepG2_StressKinase_24hr: Apredica 24-hour HepG2 Assay for Stress Kinase (AID 2282922). Conditions: HepG2 stress kinase (phospho-c-Jun) imaging, actives raise or lower the signal. Put shortly: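 Read-out: phospho-c-Jun immunofluorescence (Cy3 secondary) quantified by high-content imaging at 20x, nuclei defined by Hoechst 33342. Human HepG2 liver cells dosed 24 hr, 0.39–200 uM, DMSO 0.5% v/v; gain or loss of signal fitted relative to DMSO.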

The nature of experiment [8]: APR_HepG2_p53Act_72hr: Apredica 72-hour HepG2 Assay for p53 Activation (AID 2282923).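 Further: average cellular p53 protein immunofluorescence intensity in HepG2 cells.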 Conditions: high-content imaging, actives raise or lower the signal. The method in brief: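 After 72 h with compound (ten points, 0.39 to 200 uM, final DMSO 0.5% v/v), fixed HepG2 cells were labelled with sheep anti-p53 and Hoechst 33342 and imaged; gain or loss versus DMSO scored.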

A short description of experiment [9]: APR_HepG2_MitoMass_72hr: Apredica 72-hour HepG2 Assay for Mitochondrial Mass (AID 2282924).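 Further: MitoTracker Red CMXRos stain intensity per cell imaged as mitochondrial mass.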 The following applies: high-content imaging, actives raise or lower the signal. The method in brief: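 Read-out: MitoTracker Red fluorescence intensity from automated imaging (20x, six fields per well) in human HepG2 liver cells. Dosing ran 72 hr, 0.39–200 uM, 0.5% DMSO; bidirectional curve fitting versus DMSO baseline.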

Experiment [10] is described as follows: APR_HepG2_NuclearSize_72hr: Apredica 72-hour HepG2 Assay for Nuclear Size (AID 2282925). Conditions: high-content imaging, actives raise or lower the signal. Put shortly:
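Read-out: nuclear diameter from Hoechst 33342 images (ArrayScan, 20x, six fields/well), via cell-cycle image analysis. HepG2 were dosed 0.39–200 uM for 72 hr in 0.5% DMSO. Bidirectional fit relative to DMSO.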

Experiment [11] can be described thus: ATG_CRE_CIS: Attagene CIS-FACTORIAL HepG2 Assay for human cAMP Responsive Element (CRE) binding protein 3 (AID 2282926). The following applies: HepG2 CRE cis-reporter, Attagene multiplexed mRNA; actives raise or lower the signal. Put shortly:
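Endogenous transcription factor activity read via CRE-regulated reporter transcripts in transfected HepG2 cells. After 24 h exposure, RNA was reverse-transcribed, amplified, fluorescently labelled and sized by capillary electrophoresis; gain or loss fitted against DMSO.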

Experiment [12] deals with CCAAT/enhancer-binding protein beta (Homo sapiens) (UniProt P17676). Kind of experiment: ATG_C_EBP_CIS: Attagene CIS-FACTORIAL HepG2 Assay for human CCAAT/Enhancer Binding Protein (C/EBP) beta (AID 2282927). Conditions: HepG2 Attagene cis-factorial transcription factor reporter; actives raise or lower the signal. Put shortly: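 HepG2, transient MRTU transfection, 24 h treatment. RT-PCR plus CE fluorescence; DMSO negative control, bidirectional fit.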

Experiment [13] is described as follows: ATG_CMV_CIS: Attagene CIS-FACTORIAL HepG2 Assay for human CMV (Internal Marker) (AID 2282928).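 Further: endpoint acts as a background internal control marker rather than a target.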 The following applies: HepG2 CMV promoter reporter, transcription factor profiling; actives raise or lower the signal. Put shortly: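 Fluorescence intensity of RT-PCR-derived reporter fragments, resolved by capillary electrophoresis, gives the signal. HepG2 liver cells bearing transfected cis-element reporters were treated 24 h; activity in either direction was fit relative to DMSO-treated controls.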

The nature of experiment [14]: ATG_AP_1_CIS: Attagene CIS-FACTORIAL HepG2 Assay for human Activator Protein 1 (AP-1) (AID 2282931). The following applies: HepG2 Attagene cis-factorial AP-1 reporter mRNA; actives raise or lower the signal. The method in brief: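 We transfected HepG2 cells transiently with a set of cis-regulated reporter transcription units, dosed them for 24 h, and quantified reporter mRNA via RT-PCR and capillary electrophoresis, scoring gain or loss of signal relative to DMSO.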

Experiment [15] can be described thus: ATG_AP_2_CIS: Attagene CIS-FACTORIAL HepG2 Assay for human Activator Protein 2 (AP-2) (AID 2282932). Conditions: HepG2 AP-2 cis-reporter, Attagene transcription factor profiling; actives raise or lower the signal. Put shortly:
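Liver-derived HepG2 line, cis-reporter system measuring endogenous factors; 24 h dosing; reporter mRNA detected by fluorescent RT-PCR and capillary electrophoresis.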

Experiment [16] in a line: ATG_BRE_CIS: Attagene CIS-FACTORIAL HepG2 Assay for human Bone Morphogenetic Protein (BMP) Response Element (BRE) (AID 2282933). Conditions: HepG2 BMP response element reporter, Attagene transcription factor profiling; actives raise or lower the signal. Put shortly:
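HepG2 cells transiently transfected with CIS reporter units (endogenous TF activity, BMP response element), dosed 24 h. Reporter mRNA quantified by RT-PCR, fluorescent labelling and capillary electrophoresis; bidirectional fit vs DMSO baseline.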

Experiment [17] concerns the target Retinoic acid receptor alpha (Homo sapiens) (UniProt P10276). Kind of experiment: ATG_DR5_RAR_CIS: Attagene CIS-FACTORIAL HepG2 Assay for human Retinoic Acid Receptor Alpha (RARE), DR5 submotif (AID 2282934).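 On AC50: reporter responds to endogenous RAR alpha beta and gamma in HepG2 not RARA alone.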 Conditions: HepG2 Attagene cis-factorial RARE DR5 reporter, mRNA; actives raise or lower the signal. Put shortly: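 After 24 h of chemical exposure, transiently transfected HepG2 cells were lysed for total RNA; the DR5-regulated reporter transcript was quantified via RT-PCR and capillary electrophoresis, with activity fitted bidirectionally against DMSO.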

Experiment [18] can be described thus: ATG_DR4_LXR_CIS: Attagene CIS-FACTORIAL HepG2 Assay for human Liver X Receptor (LXR), DR4 submotif (AID 2282929). The following applies: HepG2 Attagene DR4 cis-reporter, mRNA transcription; actives raise or lower the signal. The method in brief:
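Transiently transfected HepG2 liver cells; cis-regulated reporters; 24 h dosing. RT-PCR plus CE read-out of reporter mRNA. DMSO baseline, bidirectional curve fitting.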

Active and inactive are the calls of the source. How the source made its calls: active means hit-call score of the fitted dose curve at least 0.9, where 1 is the maximum; inactive means score below 0.9.

The term AC50 denotes the concentration giving half of the maximal activity seen.

Sequence of Retinoic acid receptor alpha (Homo sapiens) (P10276 whole entry, looked up): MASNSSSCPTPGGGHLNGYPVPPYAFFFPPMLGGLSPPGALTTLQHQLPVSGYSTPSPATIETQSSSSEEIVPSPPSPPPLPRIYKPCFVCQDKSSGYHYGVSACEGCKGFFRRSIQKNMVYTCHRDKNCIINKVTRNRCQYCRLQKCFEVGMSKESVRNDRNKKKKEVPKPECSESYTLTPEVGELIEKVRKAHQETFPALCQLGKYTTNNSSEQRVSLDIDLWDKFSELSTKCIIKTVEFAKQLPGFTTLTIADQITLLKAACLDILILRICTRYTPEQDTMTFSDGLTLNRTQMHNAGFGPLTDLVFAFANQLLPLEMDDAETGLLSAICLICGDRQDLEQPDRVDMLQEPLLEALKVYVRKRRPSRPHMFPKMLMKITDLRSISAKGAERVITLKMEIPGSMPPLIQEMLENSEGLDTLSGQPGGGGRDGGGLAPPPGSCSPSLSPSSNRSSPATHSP
Sequence of CCAAT/enhancer-binding protein beta (Homo sapiens) (P17676 whole entry, looked up): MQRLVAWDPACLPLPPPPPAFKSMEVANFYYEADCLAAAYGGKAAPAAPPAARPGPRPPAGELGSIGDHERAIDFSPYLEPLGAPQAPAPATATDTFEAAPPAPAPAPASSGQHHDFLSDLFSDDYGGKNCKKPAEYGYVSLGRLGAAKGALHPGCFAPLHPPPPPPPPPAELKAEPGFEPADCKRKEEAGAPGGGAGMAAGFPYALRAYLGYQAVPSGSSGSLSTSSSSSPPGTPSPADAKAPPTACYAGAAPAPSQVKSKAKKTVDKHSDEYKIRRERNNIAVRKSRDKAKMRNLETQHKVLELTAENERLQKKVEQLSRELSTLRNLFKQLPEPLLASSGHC

Regarding `[2H]C1([2H])[n+]2ccccc2-c2cccc[n+]2C1([2H])[2H]`, the result in [1], in experiment [2], in [5], in [6], in [7] and in [8] was inactive. For the same compound, the compound was called inactive in experiment [9], in experiment [10], in experiment [11], in [12], in experiment [15] and in experiment [16]. In experiment [17], the result was inactive. Also, the concentration at half-maximal activity (AC50) was 94.5 µM (active) in experiment [3], 143 µM (active) in [4], 13.5 µM (active) in experiment [13] and 38.9 µM (active) in experiment [14].

Take `N#CN`: the result in [1], in experiment [2], in experiment [3], in experiment [4], in experiment [5] and in experiment [6] was inactive. The compound was called inactive in experiment [7], in experiment [9], in experiment [10], in [11], in experiment [12] and in experiment [13]. For the same compound, the result in experiment [18], in [14], in [15], in experiment [16] and in experiment [17] was inactive.

Turning to `CC[C@H](C)[C@H]1O[C@]2(C=C[C@@H]1C)C[C@@H]1C[C@@H](C/C=C(\C)[C@@H](O[C@H]3C[C@H](OC)[C@@H](O[C@H]4C[C@H](OC)[C@@H](O)[C@H](C)O4)[C@H](C)O3)[C@@H](C)/C=C/C=C3\CO[C@@H]4[C@H](O)C(C)=C[C@@H](C(=O)O1)[C@]34O)O2` (tested in a mixture with another compound), the outcome in experiment [1], in experiment [2], in experiment [3], in experiment [4], in [5] and in [6] was inactive. Also, the compound was classed as inactive in experiment [7], in experiment [8], in experiment [9], in experiment [10], in [11] and in experiment [12]. For the same compound, the result in experiment [13], in experiment [14], in experiment [15], in [16] and in experiment [17] was inactive.

Turning to `CCOC1Oc2ccc(OS(C)(=O)=O)cc2C1(C)C` (stereo not drawn), the call in [1], in [2], in experiment [3], in [4], in experiment [5] and in [6] was inactive. The compound was classed as inactive in experiment [7], in [9], in [10], in [13], in [18] and in experiment [14]. The result in [15] was inactive. Further, the concentration at half-maximal activity (AC50) was 24 µM (active) in [11], 14.5 µM (active) in experiment [12], 61.4 µM (active) in experiment [16] and 12.5 µM (active) in experiment [17].
